According to PubChem BioAssay (NCI):
About 79,000 compounds went through this panel and 15% of them were active in at least one assay; those are over-represented in the sample as a whole. Activity calls are given as the source filed them. Rule as the data show it: active = growth inhibition above about 70%; inactive = the rest.

Experiment: NCI Yeast Anticancer Drug Screen. Data for the wt1 strain (AID 149);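 also: 0% = growth of vehicle-treated wt1 cultures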
Settings: S. cerevisiae wt1 strain (SPY 50644) growth inhibition, hits give high values
Experimental: Growth inhibition of yeast strains with defined genetic alterations is measured as a screen for potential anti-cancer activity. Selected strains with alterations in DNA damage repair or cell cycle control were exposed to compounds and growth inhibition was measured relative to vehicle treated controls. The strain used in this assay is wt1

Measured: growth inhibition

CCOC(=O)c1cnc2cc(C(F)(F)F)ccc2c1N=[N+]=[N-]
inactive: at 1.2 µM 3% | at 3.7 µM 4% | at 11.0 µM 8% | at 33.0 µM 37%
active: at 100.0 µM 87%

CCC(=O)OCCn1c2nc(=O)[nH]c(=O)c-2nc2cc(C)c(C)cc21
inactive: at 1.2 µM 8% | at 3.7 µM -4% | at 11.0 µM 4% | at 33.0 µM 7% | at 100.0 µM 11%

Oc1c(Br)cc(Br)cc1C1CCCCC1
inactive: at 1.2 µM -21% | at 3.7 µM -12% | at 11.0 µM -6%
active: at 33.0 µM 97% | at 100.0 µM 98%

CSC1=NNC(SC)=NN1
active: at 100.0 µM 99%
inactive: at 1.2 µM -7% | at 3.7 µM -9% | at 11.0 µM -6% | at 33.0 µM 51%

O=C(CCCN1CCC2(CC1)CC(=O)N(N1CCCCCC1)C2=O)c1ccc(F)cc1
inactive: at 1.2 µM 11% | at 3.7 µM 24% | at 11.0 µM 25% | at 33.0 µM 34% | at 100.0 µM 41%

Cc1ccc(-n2cc(-c3ccc(Cl)cc3)c(C#N)c2N)cc1
inactive: at 1.2 µM -4% | at 3.7 µM -2% | at 11.0 µM 1% | at 33.0 µM -2% | at 100.0 µM -3%

COc1ccccc1N=NC(C(=O)c1ccccc1)C(=O)c1ccccc1
inactive: at 1.2 µM 6% | at 3.7 µM 3% | at 11.0 µM 13%
active: at 33.0 µM 96% | at 100.0 µM 96%

COC(=O)C1=C(C(=O)OC)C2(C)C=CC1O2 (stereo not given)
active: at 100.0 µM 93%
inactive: at 1.2 µM 0% | at 3.7 µM 7% | at 11.0 µM 30% | at 33.0 µM 62%
